In paper PMC7862700, “An all-to-all approach to the identification of sequence-specific readers for epigenetic DNA modifications on cytosine”:

Assays:
Assay in all cases: DAPPL (digital affinity profiling via proximity ligation, sequencing); 10 mM Tris-HCl pH 7.5, 50 mM NaCl, 1 mM DTT, 4% glycerol, room temperature, 30 min; GST-TFs on glutathione beads, 16-mer random dsDNA library, 0.1% formaldehyde crosslink after washing; high values mean tight binding
[1] = target: HSF1 (Homo sapiens, UniProt Q00613 1-529); details: protein: recombinant; tags: N-terminal GST; chain copies: 3; dsDNA, one strand shown
Chain of HSF1 (Q00613 whole entry, the tested form may be a part): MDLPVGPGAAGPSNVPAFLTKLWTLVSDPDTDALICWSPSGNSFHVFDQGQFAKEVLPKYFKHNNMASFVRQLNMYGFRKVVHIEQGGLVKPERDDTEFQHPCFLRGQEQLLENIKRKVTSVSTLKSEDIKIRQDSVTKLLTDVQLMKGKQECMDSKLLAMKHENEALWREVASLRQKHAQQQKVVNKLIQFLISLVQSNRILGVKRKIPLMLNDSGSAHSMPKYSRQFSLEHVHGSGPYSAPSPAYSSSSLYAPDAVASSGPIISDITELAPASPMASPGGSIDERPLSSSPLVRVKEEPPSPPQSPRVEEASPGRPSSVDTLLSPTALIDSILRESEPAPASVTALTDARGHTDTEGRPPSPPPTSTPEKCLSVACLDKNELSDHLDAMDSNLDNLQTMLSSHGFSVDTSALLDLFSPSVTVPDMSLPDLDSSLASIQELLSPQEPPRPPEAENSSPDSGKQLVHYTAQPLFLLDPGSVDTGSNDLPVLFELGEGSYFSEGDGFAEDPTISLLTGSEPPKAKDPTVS
Method in brief: (§1)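 Binding signal is each hexamer's read frequency for a factor divided by its frequency in the tag-only sample. The factors were GST-fused human transcription factors from yeast, captured on glutathione beads, DNA-barcoded and pooled with that sample. Pools were incubated with 200 nmole of a random double-stranded 16-mer DNA library in Tris/NaCl/DTT/glycerol buffer at room temperature for 30 min, then washed, crosslinked with 0.1% formaldehyde, proximity-ligated with BsaI/T4 ligase (1 h, 37 °C), PCR-amplified and sequenced on an Illumina NextSeq500.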

[2] = target: T1, FLI1 (Homo sapiens, UniProt Q01543 1-452); details: protein: recombinant; tags: N-terminal GST; dsDNA, one strand shown
T1 sequence: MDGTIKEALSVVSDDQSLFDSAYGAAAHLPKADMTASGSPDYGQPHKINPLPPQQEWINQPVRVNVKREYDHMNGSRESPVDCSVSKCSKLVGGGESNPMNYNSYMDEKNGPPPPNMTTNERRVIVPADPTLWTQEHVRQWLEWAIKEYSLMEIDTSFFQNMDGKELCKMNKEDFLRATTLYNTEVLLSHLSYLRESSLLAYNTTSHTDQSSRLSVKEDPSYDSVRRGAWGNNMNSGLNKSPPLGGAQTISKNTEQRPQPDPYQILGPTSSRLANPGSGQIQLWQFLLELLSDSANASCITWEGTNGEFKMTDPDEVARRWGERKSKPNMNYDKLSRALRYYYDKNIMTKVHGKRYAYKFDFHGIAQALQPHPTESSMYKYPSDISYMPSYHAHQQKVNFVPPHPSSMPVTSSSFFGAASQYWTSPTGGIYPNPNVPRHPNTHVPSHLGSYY
Method in brief: as §1

[3] = target: T2, ELK1 (Homo sapiens, UniProt P19419 1-428); details: protein: recombinant; tags: N-terminal GST; dsDNA, one strand shown
T2 sequence: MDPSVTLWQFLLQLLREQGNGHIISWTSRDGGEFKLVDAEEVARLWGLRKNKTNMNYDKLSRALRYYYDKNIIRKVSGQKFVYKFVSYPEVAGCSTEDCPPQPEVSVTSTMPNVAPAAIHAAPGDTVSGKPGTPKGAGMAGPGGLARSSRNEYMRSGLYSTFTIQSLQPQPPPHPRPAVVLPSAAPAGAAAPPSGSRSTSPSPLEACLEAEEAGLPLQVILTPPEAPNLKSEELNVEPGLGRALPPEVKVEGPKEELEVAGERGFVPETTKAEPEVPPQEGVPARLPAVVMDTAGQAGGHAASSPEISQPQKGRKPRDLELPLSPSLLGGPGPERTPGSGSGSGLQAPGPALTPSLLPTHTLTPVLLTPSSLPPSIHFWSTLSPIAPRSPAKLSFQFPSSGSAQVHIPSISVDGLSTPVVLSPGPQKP
Method in brief: as §1

[4] = target: T3, GABPA (Homo sapiens, UniProt Q06546 1-454); details: protein: recombinant; tags: N-terminal GST; dsDNA, one strand shown
T3 sequence: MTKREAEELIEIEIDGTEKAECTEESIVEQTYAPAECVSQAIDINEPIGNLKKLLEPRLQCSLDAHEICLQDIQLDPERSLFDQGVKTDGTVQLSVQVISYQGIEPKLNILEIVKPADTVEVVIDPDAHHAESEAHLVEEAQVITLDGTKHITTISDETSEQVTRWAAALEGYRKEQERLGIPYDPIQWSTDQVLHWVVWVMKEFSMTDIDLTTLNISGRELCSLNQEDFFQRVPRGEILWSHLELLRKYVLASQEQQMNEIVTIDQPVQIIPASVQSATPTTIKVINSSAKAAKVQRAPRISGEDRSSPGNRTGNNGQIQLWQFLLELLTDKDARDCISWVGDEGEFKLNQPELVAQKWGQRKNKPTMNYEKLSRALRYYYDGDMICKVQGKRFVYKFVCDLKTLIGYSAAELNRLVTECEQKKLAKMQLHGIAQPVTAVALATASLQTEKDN
Method in brief: as §1

[5] = target: SPIB (Homo sapiens, UniProt Q01892 1-262); details: protein: recombinant; tags: N-terminal GST; dsDNA, one strand shown
Chain of SPIB (Q01892 whole entry): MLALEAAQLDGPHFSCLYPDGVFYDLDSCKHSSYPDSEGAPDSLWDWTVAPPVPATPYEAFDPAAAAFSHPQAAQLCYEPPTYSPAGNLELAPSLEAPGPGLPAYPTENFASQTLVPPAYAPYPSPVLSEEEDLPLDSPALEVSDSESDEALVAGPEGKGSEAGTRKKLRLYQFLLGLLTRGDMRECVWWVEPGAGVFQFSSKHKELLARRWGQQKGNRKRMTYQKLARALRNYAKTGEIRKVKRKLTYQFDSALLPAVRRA
Method in brief: as §1

[6] = target: T4, ELK3 (Homo sapiens, UniProt P41970 1-407); details: protein: recombinant; tags: N-terminal GST; dsDNA, one strand shown
T4 sequence: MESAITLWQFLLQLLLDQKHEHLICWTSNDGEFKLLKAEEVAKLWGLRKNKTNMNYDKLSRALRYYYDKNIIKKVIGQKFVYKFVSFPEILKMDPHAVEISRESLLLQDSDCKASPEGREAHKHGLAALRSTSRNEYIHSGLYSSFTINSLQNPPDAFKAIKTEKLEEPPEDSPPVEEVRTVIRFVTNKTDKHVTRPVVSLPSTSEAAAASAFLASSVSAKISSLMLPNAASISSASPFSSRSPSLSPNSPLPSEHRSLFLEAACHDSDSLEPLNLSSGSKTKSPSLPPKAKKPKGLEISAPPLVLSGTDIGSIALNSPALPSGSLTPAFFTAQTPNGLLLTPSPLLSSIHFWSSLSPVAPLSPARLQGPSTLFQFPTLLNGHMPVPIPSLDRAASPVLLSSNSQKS
Method in brief: as §1

[7] = target: T5, ELK4 (Homo sapiens, UniProt P28324-2 1-405); details: protein: recombinant; tags: N-terminal GST; dsDNA, one strand shown
T5 sequence: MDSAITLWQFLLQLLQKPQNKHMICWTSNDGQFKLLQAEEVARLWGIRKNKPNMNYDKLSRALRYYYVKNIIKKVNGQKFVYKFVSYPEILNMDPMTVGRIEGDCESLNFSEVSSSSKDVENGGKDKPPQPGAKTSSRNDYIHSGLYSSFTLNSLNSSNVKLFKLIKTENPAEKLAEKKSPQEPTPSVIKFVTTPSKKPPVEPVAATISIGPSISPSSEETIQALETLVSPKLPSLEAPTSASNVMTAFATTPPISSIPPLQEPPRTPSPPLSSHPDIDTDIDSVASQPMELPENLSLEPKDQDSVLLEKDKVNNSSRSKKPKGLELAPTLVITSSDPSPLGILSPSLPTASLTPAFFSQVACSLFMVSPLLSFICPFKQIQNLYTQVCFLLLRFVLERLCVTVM
Method in brief: as §1

[8] = target: T6, ETV2 (Homo sapiens, UniProt O00321 1-342); details: protein: recombinant; tags: N-terminal GST; dsDNA, one strand shown
T6 sequence: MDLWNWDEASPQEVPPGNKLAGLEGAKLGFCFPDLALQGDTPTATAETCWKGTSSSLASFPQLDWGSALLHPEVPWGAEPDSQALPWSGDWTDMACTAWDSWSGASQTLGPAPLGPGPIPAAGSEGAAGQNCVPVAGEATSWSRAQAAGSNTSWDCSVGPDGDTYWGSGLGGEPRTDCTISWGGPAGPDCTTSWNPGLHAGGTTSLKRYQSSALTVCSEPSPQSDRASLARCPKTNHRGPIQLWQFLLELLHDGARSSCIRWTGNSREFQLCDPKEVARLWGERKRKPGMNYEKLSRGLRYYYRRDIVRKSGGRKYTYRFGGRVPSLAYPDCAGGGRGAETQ
Method in brief: as §1

[9] = target: ETV1 (Homo sapiens, UniProt P50549 1-477); details: protein: recombinant; tags: N-terminal GST; dsDNA, one strand shown
Chain of ETV1 (P50549 whole entry): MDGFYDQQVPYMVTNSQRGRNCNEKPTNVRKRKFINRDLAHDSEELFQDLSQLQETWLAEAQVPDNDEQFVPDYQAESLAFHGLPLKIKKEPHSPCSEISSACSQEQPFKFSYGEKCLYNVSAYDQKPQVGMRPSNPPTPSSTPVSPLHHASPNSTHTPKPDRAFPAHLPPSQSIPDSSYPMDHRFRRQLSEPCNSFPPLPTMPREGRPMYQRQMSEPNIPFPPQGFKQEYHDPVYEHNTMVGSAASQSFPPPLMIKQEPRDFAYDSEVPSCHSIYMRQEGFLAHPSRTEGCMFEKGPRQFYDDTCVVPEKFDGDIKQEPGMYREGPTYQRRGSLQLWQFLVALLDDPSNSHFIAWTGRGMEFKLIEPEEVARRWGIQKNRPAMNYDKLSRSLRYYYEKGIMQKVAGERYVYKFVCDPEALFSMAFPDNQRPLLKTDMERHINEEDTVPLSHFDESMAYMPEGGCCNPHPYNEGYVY
Method in brief: as §1

[10] = target: T7, ERF (Homo sapiens, UniProt P50548 1-548); details: protein: recombinant; tags: N-terminal GST; dsDNA, one strand shown
T7 sequence: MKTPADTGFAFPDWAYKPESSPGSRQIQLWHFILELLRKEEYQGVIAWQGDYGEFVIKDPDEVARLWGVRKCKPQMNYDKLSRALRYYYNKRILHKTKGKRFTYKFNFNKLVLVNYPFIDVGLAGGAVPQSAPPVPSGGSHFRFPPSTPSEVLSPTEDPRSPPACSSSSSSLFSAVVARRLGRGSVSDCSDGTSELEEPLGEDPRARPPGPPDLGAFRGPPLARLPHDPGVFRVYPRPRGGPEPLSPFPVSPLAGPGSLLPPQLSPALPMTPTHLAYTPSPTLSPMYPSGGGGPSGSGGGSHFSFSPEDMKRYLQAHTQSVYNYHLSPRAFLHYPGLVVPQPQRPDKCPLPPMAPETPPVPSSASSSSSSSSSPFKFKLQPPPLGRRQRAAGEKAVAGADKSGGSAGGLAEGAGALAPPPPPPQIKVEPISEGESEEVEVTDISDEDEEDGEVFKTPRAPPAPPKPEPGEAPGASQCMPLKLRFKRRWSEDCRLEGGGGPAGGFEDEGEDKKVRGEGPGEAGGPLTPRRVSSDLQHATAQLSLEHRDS
Method in brief: as §1

[11] = target: ETV6 (Homo sapiens, UniProt P41212 1-452); details: protein: recombinant; tags: N-terminal GST; dsDNA, one strand shown
Chain of ETV6 (P41212 whole entry): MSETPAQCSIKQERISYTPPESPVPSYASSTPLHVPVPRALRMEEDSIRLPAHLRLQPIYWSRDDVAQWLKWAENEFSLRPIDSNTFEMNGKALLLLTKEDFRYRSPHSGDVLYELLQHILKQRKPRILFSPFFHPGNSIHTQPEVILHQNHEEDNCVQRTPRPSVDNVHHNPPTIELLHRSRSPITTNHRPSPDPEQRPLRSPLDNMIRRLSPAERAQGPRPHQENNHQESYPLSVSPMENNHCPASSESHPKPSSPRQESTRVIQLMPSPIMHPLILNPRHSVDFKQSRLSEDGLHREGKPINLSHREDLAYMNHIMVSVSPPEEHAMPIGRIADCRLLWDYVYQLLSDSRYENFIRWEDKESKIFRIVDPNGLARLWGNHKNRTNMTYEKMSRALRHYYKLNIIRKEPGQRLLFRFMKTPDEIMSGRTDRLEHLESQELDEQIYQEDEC
Method in brief: as §1

Sequence	binding signal [1]	binding signal [2]	binding signal [3]	binding signal [4]	binding signal [5]	binding signal [6]	binding signal [7]	binding signal [8]	binding signal [9]	binding signal [10]	binding signal [11]
GGGAAT	1.09 fold enrichment (6-mer frequency, TF over GST control)										
GGTCTG		1.03 fold enrichment (6-mer frequency, TF over GST control)	1.11 fold enrichment (6-mer frequency, TF over GST control)	1.02 fold enrichment (6-mer frequency, TF over GST control)	1 fold enrichment (6-mer frequency, TF over GST control)	1.03 fold enrichment (6-mer frequency, TF over GST control)	1.07 fold enrichment (6-mer frequency, TF over GST control)	1.07 fold enrichment (6-mer frequency, TF over GST control)	1.07 fold enrichment (6-mer frequency, TF over GST control)	1.09 fold enrichment (6-mer frequency, TF over GST control)	1.02 fold enrichment (6-mer frequency, TF over GST control)
